DUX4 inh – inhibitors of DUX4-driven ZSCAN4 reporter expression, primary screen, 293T cells, Gaussia and Italica luciferase. activity change, negative = inhibition, % (concentration not given with the values). 0.8% of 37,000 active. AID 1224904, 2016. 293T-iDUX4 ZSCAN4-Gaussia luciferase reporter, 24 h; hits give low values;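 active = mean inhibition of at least 10% in the main channel, exceeding the control channel by a set limit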;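 note: 0% = median of neutral control wells and -100% = median of positive control wells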
* = called active by the depositor; ! = repeats disagree. Many of the other results were omitted from the sample, so hits are more common in it than they were.

SMILES | DUX4 inh
COc1ccc(C#Cc2ccc3c(c2)[C@@H]2[C@@H](CCN2C(=O)c2cccc(F)c2)[C@@H](CO)N3)cc1 | 21
CN(C)CC(=O)Nc1ccc2c(c1)[C@H]1C[C@H](CC(=O)NCc3ccc(-c4ccccc4)cc3)O[C@@H](CO)[C@H]1O2 | -9
COc1ccc2c3c(n(C)c2c1)[C@@H](CO)N(C(=O)c1ccncc1)CC31CN(C)C1 | 15
COc1ccccc1CN1[C@@H]2CNC[C@H]1C2c1ccc(-c2ccncc2)cc1 (some centres undefined) | 14
COc1ccccc1CN1[C@@H](CO)[C@H](c2ccccc2)C12CN(C(C)=O)C2 | -6
COc1ccccc1CN1[C@H](CO)[C@@H]2c3ccccc3N(C(=O)C3CCOCC3)C[C@@H]21 | 3
CN(C)C(=O)c1cccc(-c2ccc(C3[C@@H]4CN(Cc5cocn5)C[C@H]3N4)cc2)c1 (some centres undefined) | 10
COc1cccc(CN2CCCCN3[C@H](CO)[C@@H](c4ccc(-c5cccnc5)cc4)[C@H]3C2)c1 | 5
COc1ccccc1NC(=O)C[C@H]1CC[C@H]2[C@@H](COc3ccc(NS(C)(=O)=O)cc3C(=O)N2C)O1 | 0
O=C(O)C[C@H]1C[C@H]2c3cc(NC(=O)NC4CCCC4)ccc3O[C@H]2[C@H](CO)O1 | 4
CC[C@H]1CC=CC[C@@H](C)Oc2ccccc2C(=O)N(C)[C@H](C(C)C)C(=O)N1 (mixture of isomers) | -2
COc1cccc(S(=O)(=O)N2CCCCN3[C@@H](CO)[C@@H](c4ccc(C#CCC(C)C)cc4)[C@@H]3C2)c1 | -30*
O=C(c1cccnc1)N1CC(=O)N2[C@H](CO)[C@@H](c3ccc(/C=C/c4ccccc4)cc3)[C@H]2C1 | 0
N#Cc1cccc(-c2ccc(C3[C@@H]4CN(S(=O)(=O)c5ccccc5)C[C@H]3N4)cc2)c1 (some centres undefined) | -41*!
C/C=C/c1ccc(C2[C@@H]3CN(Cc4cccc(OC)c4)C[C@H]2N3)cc1 (some centres undefined) | -5
O=C(Nc1ccccc1F)N1CCCCN2[C@@H](CO)[C@H](c3ccc(C#Cc4cccnc4)cc3)[C@@H]2C1 | 5
C(=C\c1ccc(C2[C@H]3CNC[C@@H]2N3Cc2cncnc2)cc1)/c1ccccc1 (some centres undefined) | 4
CC(=O)N1C[C@@H]2N[C@H](C1)C2c1ccc(-c2ccccc2)cc1 (some centres undefined) | 1
COc1ccc2c3c(n(C)c2c1)[C@@H](CO)N(Cc1ccccc1Cl)CC31CN(C(C)=O)C1 | 6
C[C@H]1CN([C@@H](C)CO)C(=O)c2cccc(NC(=O)c3cnccn3)c2O[C@H]1CN(C)C(=O)Nc1ccc2c(c1)OCO2 | 3
COc1ccc2c3c(n(C)c2c1)[C@H](CO)N(C(C)=O)CC31CN(C(=O)c2ccccc2)C1 | -30*
Cc1cccc(S(=O)(=O)N2CCCCN3[C@H](CO)[C@@H](c4ccc(C#C[C@@H](C)O)cc4)[C@H]3C2)c1 | 12
O=C([C@@H]1[C@@H](CO)[C@@H]2Cn3c(cccc3=O)[C@H]1N2CC1CC1)N1CCc2ccccc2C1 | -3
C[C@H](CO)N1C[C@H](C)[C@H](CN(C)S(=O)(=O)c2ccc(-n3cccn3)cc2)OCc2cn(nn2)CCCC1=O | -5
O=C(C[C@H]1C[C@@H]2c3cc(NC(=O)Cc4ccncc4)ccc3O[C@@H]2[C@H](CO)O1)NCc1ccc(-c2ccccc2)cc1 | -10
SMILES | DUX4 inh
COc1ccc2c3c(n(C)c2c1)[C@H](CO)NCC31CN(S(=O)(=O)c2ccccc2)C1 | 8
O=C(c1cccc(F)c1)N1CC[C@@H]2[C@H](CO)Nc3ccc(C#Cc4ccc(F)cc4)cc3[C@@H]21 | -42*
O=C(Cc1ccccc1)N1CC[C@H]2[C@H](CO)Nc3ccc(C#Cc4cccc(F)c4)cc3[C@H]21 | -4
Cc1ccc(S(=O)(=O)N(C)C[C@@H]2Oc3cc(C#CC4CCCC4)ccc3S(=O)(=O)N([C@H](C)CO)C[C@H]2C)cc1 | 3
COc1ccc(C#Cc2ccc3c(c2)[C@H]2[C@H](CCN2C(=O)c2cccc(F)c2)[C@@H](CO)N3)cc1 | 11
COCC#Cc1ccc([C@@H]2[C@H](CO)N3CCCCN(S(=O)(=O)c4ccc(OC)cc4)C[C@@H]23)cc1 | 6
COc1ccccc1CN(C)C[C@H]1OCc2ccccc2-c2c(n(C)c3ccccc23)C(=O)N([C@H](C)CO)C[C@H]1C | -3
O=S(=O)(c1ccc(-c2ccccc2)cc1)N1C[C@@H]2N[C@H](C1)C2c1ccc(-c2ccncc2)cc1 (some centres undefined) | -33*
N#Cc1ccc(-c2ccc([C@H]3[C@H]4CNCC(=O)N4[C@H]3CO)cc2)cc1 | 2
CC=Cc1ccc2n(c1=O)C[C@@H]1[C@@H](CO)[C@H](C(=O)NCC(F)(F)F)N(C(=O)c3cccnc3)[C@H]21 (mixture of isomers) | 4
O=C(C[C@@H]1C[C@H]2c3cc(NC(=O)Nc4ccccc4F)ccc3O[C@H]2[C@@H](CO)O1)NCCc1ccccc1 | -22*
OC[C@@H]1[C@@H](c2ccc(C#Cc3ccccc3F)cc2)[C@H]2CN(Cc3cncnc3)CCCCN12 | 0
N#Cc1cccc(-c2ccc(C3[C@@H]4CN(C(=O)C5CCCCC5)C[C@H]3N4)cc2)c1 (some centres undefined) | -52*!
Cc1noc(C)c1S(=O)(=O)N(C)C[C@H]1OCCCC[C@H](C)Oc2ccc(NS(=O)(=O)c3cn(C)cn3)cc2C(=O)N([C@H](C)CO)C[C@@H]1C | 1
C[C@H](O)C#Cc1ccc([C@@H]2[C@H]3CN(C(=O)c4ccc5c(c4)OCO5)CCCCN3[C@H]2CO)cc1 | 23
Cc1ccccc1S(=O)(=O)N1[C@H](C#N)[C@H](c2ccc(-c3ccc(F)cc3)cc2)[C@H]1CO | -4
C[C@H]1CN([C@@H](C)CO)C(=O)c2ccccc2-c2ccccc2CO[C@@H]1CN(C)Cc1ccc(Cl)c(Cl)c1 | -42*
O=C(CN1CCOCC1)N1CCCCN2[C@H](C1)[C@@H](c1ccc(/C=C/c3ccccc3)cc1)[C@@H]2CO | -7
COc1ccc2c3c([nH]c2c1)[C@H](CO)N(C(=O)Nc1ccc(F)cc1)CC31CN(CC2CC2)C1 | 2
CCC(=O)N1CC2(C1)[C@H](c1ccccc1)[C@@H](CO)N2Cc1ccccc1F | 3
COc1cccc(CN2CCCCN3[C@H](C2)[C@@H](c2ccc(C#Cc4cccnc4)cc2)[C@@H]3CO)c1 | -17*
COc1ccc(C(=O)N2C[C@@H]3[C@H](c4ccccc42)[C@@H](CO)N3C(=O)NC(C)C)cc1 | 2
O=S(=O)(c1cccs1)N1CCCCN2[C@H](CO)[C@@H](c3ccc(Br)cc3)[C@H]2C1 | -9
COc1cccc(S(=O)(=O)N2CCCCN3[C@H](CO)[C@H](c4ccc(C#CCC(C)C)cc4)[C@@H]3C2)c1 | -49*
N#Cc1ccc(-c2ccc(C3[C@@H]4CN(C(=O)C5CCCCC5)C[C@H]3N4)cc2)cc1 (some centres undefined) | -52*!
SMILES | DUX4 inh
OC[C@@H]1[C@@H](c2ccc(C#Cc3cccnc3)cc2)[C@H]2CN(Cc3ccccc3F)CCCCN12 | -45*
COc1ccc2c3c([nH]c2c1)[C@@H](CO)N(C(=O)c1ccncc1)CC31CN(C(=O)c2ccncc2)C1 | 18
CN(C)C(=O)c1ccc(-c2ccc(C3[C@@H]4CN(Cc5cncnc5)C[C@H]3N4)cc2)cc1 (some centres undefined) | 17
O=C(C1CCCC1)N1CC2(C1)[C@@H](c1ccccc1)[C@H](CO)N2Cc1ccccc1F | -7
COCCNC(=O)C[C@@H]1C[C@@H]2c3cc(NC(=O)CC4CC4)ccc3O[C@@H]2[C@H](CO)O1 | 8
O=C(Cc1cccnc1)N1CC(=O)N2[C@H](CO)[C@H](c3ccc(C#CC4CCCCC4)cc3)[C@H]2C1 | -3

Source: PubChem (Broad Institute)
